Data as given in PubChem BioAssay (EPA / NIEHS).
Results filed as inconclusive are left out. Calls of active or inactive are those of the source. How the source made its calls, unless noted: active means hit-call score of the fitted dose curve at least 0.9, where 1 is the maximum; inconclusive means response in the unintended direction; inactive means score below 0.9.

What was measured:
[1] = Tanguay_ZF_120hpf_SOMI_legacy: (Legacy) Oregon State University Tanguay Lab 120 Hour Post-fertilization zebrafish Assay for Somite Malformation (AID 2283647)
Summary of the method: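 Read-out: presence or absence of somite malformation in 120 hpf larvae, gain-of-signal relative to DMSO baseline. Embryos lacked chorion (pronase, 4 hpf) and were exposed statically from 6 hpf at 28C; dead larvae not scored.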

[2] = Tanguay_ZF_120hpf_PFIN_legacy: (Legacy) Oregon State University Tanguay Lab 120 Hour Post-fertilization zebrafish Assay for Pectoral Fin Malformation (AID 2283648);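 further: each larva judged yes or no for fin defect by brightfield with dead larvae skipped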
Summary of the method: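 Binary pectoral fin malformation call at 120 hpf by brightfield microscopy; 5D wild-type zebrafish, chorion removed at 4 hpf, one embryo per well from 6 hpf, static exposure at 28C; DMSO (0.64% final) as baseline.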

[3] = Tanguay_ZF_120hpf_CFIN_legacy: (Legacy) Oregon State University Tanguay Lab 120 Hour Post-fertilization zebrafish Assay for Caudal Fin Malformation (AID 2283649)
Summary of the method: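 Binary presence or absence of caudal fin malformation at 120 hpf, read by brightfield microscopy, with DMSO as baseline. Larvae came from 5D wild-type embryos exposed statically from 6 hpf at 28C after pronase dechorionation.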

[4] = Tanguay_ZF_120hpf_PIG_legacy: (Legacy) Oregon State University Tanguay Lab 120 Hour Post-fertilization zebrafish Assay for Pigmentation Malformation (AID 2283650);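 further: dechorionated Tropical 5D zebrafish embryos exposed singly from 6 to 120 hpf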
Summary of the method: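 Brightfield scoring of pigmentation malformation at 120 hpf, recorded as binary present/absent per larva. Exposure: dechorionated 5D wild-type embryos, one per well, static from 6 hpf at 28C, final DMSO 0.64% (vol/vol). Dead embryos not scored.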

[5] = Tanguay_ZF_120hpf_CIRC_legacy: (Legacy) Oregon State University Tanguay Lab 120 Hour Post-fertilization zebrafish Assay for Circulatory Malformation (AID 2283651)
Summary of the method: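 Static exposure, 6–120 hpf, 28C, sealed and dark; one dechorionated 5D embryo/well; DMSO 0.64% v/v final. Binary circulation endpoint by brightfield; dead embryos not scored.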

[6] = Tanguay_ZF_120hpf_SWIM_legacy: (Legacy) Oregon State University Tanguay Lab 120 Hour Post-fertilization zebrafish Assay for Swim Bladder Malformation (AID 2283654);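 further: swim bladder malformation in each larva scored yes or no under brightfield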
Summary of the method: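 Tropical 5D embryos dechorionated at 4 hpf; 1 embryo/well from 6 hpf; static, sealed, dark exposure at 28C until 120 hpf; final DMSO 0.64%; 5uM trimethyltin chloride positive control; swim bladder defect recorded yes/no; dead embryos not scored.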

[7] = Tanguay_ZF_120hpf_TRUN_legacy: (Legacy) Oregon State University Tanguay Lab 120 Hour Post-fertilization zebrafish Assay for Truncated Body (AID 2283655)
Summary of the method: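 Truncated body is recorded as a binary endpoint at 120 hpf by brightfield imaging of wild-type 5D larvae. Exposure runs statically from 6 hpf at 28C with 0.64% DMSO; embryos dying earlier are not scored.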

[8] = Tanguay_ZF_120hpf_NC_legacy: (Legacy) Oregon State University Tanguay Lab 120 Hour Post-fertilization zebrafish Assay for Notochord and Tail Malformation (AID 2283656)
Summary of the method: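 Binary notochord-distortion calls, made by brightfield inspection, form the read-out; activity is fitted in the positive direction against DMSO. Exposure ran statically from 6 to 120 hpf at 28C with 0.64% DMSO.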

[9] = read-out: solute carrier (SLC22A6), SLC22A6 (gene 9356); experiment: LTEA_HepaRG_SLC22A6: Life Technologies and Expression Analysis (LTEA) Assay for solute carrier (SLC22A6) using HepaRG (AID 2283653; active means hit-call score of the fitted dose curve at least 0.9, where 1 is the maximum; inactive means score below 0.9); conditions: mRNA level, 48 h; actives raise or lower the signal
Summary of the method: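 Read-out is SLC22A6 transcript level by qRT-PCR, normalised to three housekeeping genes and fitted for gain or loss relative to 0.5% DMSO vehicle. Human HepaRG cells received chemicals at up to 100 uM for 48 h.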

[10] = read-out: kallikrein-3 (KLK3), KLK3 (gene 354); experiment: LTEA_HepaRG_KLK3: Life Technologies and Expression Analysis (LTEA) Assay for kallikrein-3 (KLK3) using HepaRG (AID 2283652; active means hit-call score of the fitted dose curve at least 0.9, where 1 is the maximum; inactive means score below 0.9); conditions: mRNA level, 48 h; actives raise or lower the signal
Procedure: LTEA_HepaRG is a cell based, multiplexed-readout assay that uses HepaRG, a human liver cell line, with measurements taken at 48 hours after chemical dosing on a 96-well plate.LTEA_HepaRG_KLK3 is one of 102 assay component(s) measured in the LTEA HepaRG cell culture assay. It is a marker of Cellular remodeling.Data from the assay component LTEA_HepaRG_KLK3 was analyzed into 1 endpoint. This assay endpoint, LTEA_HepaRG_KLK3, was analyzed with bidirectional fitting relative to DMSO as the negative control and baseline of activity. Using a type of inducible reporter, measures of mRNA induction for gain or loss-of-signal activity can be used to understand regulation of transcription factor activity. To generalize the intended target to other relatable targets, this assay endpoint is annotated to the protease intended target family, where the subfamily is Cellular remodeling.
A total of 1060 chemcials from the ToxCast library were tested in eight-point concentration-response experiments. Cell culture and cytotoxicity assays were conducted at Thermo Fisher Scientific's Custom Services facility (Madison, WI). A single lot of human HepaRG cells (Thermo Fisher Scientific, Frederick, MD) was used for the cell culture experiments. 96-well format collagen type I coated plates of human HepaRG cells were prepared using established methods. Briefly, cryopreserved HepaRG cells were thawed, plated at a density of approximately 100,000 cells/well in HepaRG Thaw, Plate, and General Purpose media (HPRG770, Thermo Fisher Scientific), and incubated for 48 hours. […] Fluidigm's 96.96 Dynamic ArrayTM (Fluidigm, Amsterdam, the Netherlands) technology was used for gene expression analyses by quantitative reverse transcription polymerase chain reaction (qRT-PCR, performed by Quintiles/Expression Analysis, Durham, NC)89. […]

Measured: AC50

COCc1cnc(C2=NC(C)(C(C)C)C(=O)N2)c(C(=O)O)c1 (centres undefined)
not listed: [8] | [9] | [10]
inactive: all other assays above

COC(=O)N(C(=O)N1CO[C@@]2(C(=O)OC)Cc3cc(Cl)ccc3C2=N1)c1ccc(OC(F)(F)F)cc1
not listed: [7] | [9] | [10]
inactive: all other assays above

CC1(C)C(C(=O)OC(C#N)c2cccc(Oc3ccccc3)c2)C1(C)C (centres undefined)
not listed: [9] | [10]
inactive: all other assays above

COC(=O)c1c(C(F)F)nc(C(F)(F)F)c(C2=NCCS2)c1CC(C)C
not listed: [9] | [10]
inactive: all other assays above

CC(C)N1C(=O)N(c2ccccc2)CSC1=NC(C)(C)C
not listed: [5] | [9] | [10]
inactive: all other assays above

CCOC(=O)C(C)OC(=O)c1cc(Oc2ccc(C(F)(F)F)cc2Cl)ccc1[N+](=O)[O-] (centres undefined)
not listed: [4] | [9] | [10]
inactive: all other assays above

CSC(=O)c1c(C(F)F)nc(C(F)(F)F)c(C(=O)SC)c1CC(C)C
not listed: [4] | [9] | [10]
inactive: all other assays above

CN=C=S
not listed: [1] | [8] | [10]
inactive: all other assays above

COc1cc(Cl)c(OC)cc1Cl
not listed: [7] | [9] | [10]
inactive: all other assays above

CN/C(=N\[N+](=O)[O-])NCc1cnc(Cl)s1
not listed: [4] | [9] | [10]
inactive: all other assays above

CC1(C)CCC(=Cc2ccc(Cl)cc2)C1(O)Cn1cncn1 (centres undefined)
inactive: [2] | [3] | [5] | [6] | [7] | [8]

CCN(CC)c1nc(C)cc(OP(=S)(OC)OC)n1
not listed: [5] | [9] | [10]
inactive: all other assays above

CNC(=O)Oc1cccc2ccccc12
inactive: [1] | [3] | [5] | [6] | [7]

CC(C)=CC1C(C(=O)OCc2coc(Cc3ccccc3)c2)C1(C)C (centres undefined)
inactive: [2] | [3] | [4] | [5] | [6]

O=c1n(Cl)c(=O)n(Cl)c(=O)n1Cl
not listed: [1] | [9] | [10]
inactive: all other assays above

CCOc1nc(C(Cl)(Cl)Cl)ns1
inactive: [1] | [3] | [4] | [6] | [7]

CC(C)C1(C)N=C(c2ncccc2C(=O)O)NC1=O (centres undefined)
inactive: [2] | [3] | [4] | [7] | [8]

CCOc1cc(C(C)(C)C)ccc1C1COC(c2c(F)cccc2F)=N1 (centres undefined)
inactive: [1] | [2] | [3] | [6] | [7] | [8]

C=CCOC(=O)C(C)(C)OC(=O)c1cc(-n2c(=O)cc(C(F)(F)F)n(C)c2=O)ccc1Cl
inactive: [2] | [3] | [4] | [5] | [7]

O=C(Nc1ccccc1-c1ccc(Cl)cc1)c1cccnc1Cl
inactive: [1] | [2] | [4] | [5] | [6] | [7]

CCNP(=S)(OC)O/C(C)=C/C(=O)OC(C)C (centres undefined)
not listed: [1] | [9] | [10]
inactive: all other assays above

C=C(C)CN(CC)c1c([N+](=O)[O-])cc(C(F)(F)F)cc1[N+](=O)[O-]
not listed: [3] | [9] | [10]
inactive: all other assays above

Clc1cccc(C(Cl)(Cl)Cl)n1
not listed: [4] | [9] | [10]
inactive: all other assays above

CC(C)Nc1nc(Cl)nc(NC(C)C)n1
not listed: [4] | [9] | [10]
inactive: all other assays above

OC(c1ccc(Cl)cc1)(c1ccc(Cl)cc1)C(Cl)(Cl)Cl
inactive: [2] | [3] | [4] | [5] | [6] | [8]

CCCCC(O)(Cn1cncn1)c1ccc(Cl)cc1Cl (centres undefined)
not listed: [3] | [9] | [10]
inactive: all other assays above

COC(=O)NC(=S)Nc1ccccc1NC(=S)NC(=O)OC
not listed: [5] | [9] | [10]
inactive: all other assays above

COCC(=O)N(c1c(C)cccc1C)C(C)C(=O)OC (centres undefined)
inactive: [1] | [3] | [4] | [5] | [6] | [7]

CCNC(=O)NC(=O)C(C#N)=NOC
inactive: [3] | [5] | [7] | [8]
active: [1] 41.6 µM | [2] 45.6 µM | [6] 53.2 µM

CCCCOCN(C(=O)CCl)c1c(CC)cccc1CC
inactive: [1] | [2] | [3] | [4] | [7] | [8]

CC(C)N1C(=O)c2ccccc2NS1(=O)=O
inactive: [1] | [2] | [5] | [6] | [7]

Cc1ccc(N=CN(C)C=Nc2ccc(C)cc2C)c(C)c1
not listed: [5] | [9] | [10]
inactive: all other assays above

COC(=O)NS(=O)(=O)c1ccc(N)cc1
inactive: [2] | [3] | [4] | [6] | [7] | [8]

O=C(O)c1c(Cl)ccc2cc(Cl)cnc12
inactive: [2] | [3] | [4] | [6] | [8]

Nc1c(Cl)c(F)nc(OCC(=O)O)c1Cl
inactive: [1] | [3] | [4] | [5] | [7] | [8]

Nc1c(Cl)c(Cl)nc(C(=O)O)c1Cl
not listed: [1] | [6] | [7]
inactive: all other assays above

CO/N=C(/C1=NOCCO1)c1ccccc1Oc1ncnc(Oc2ccccc2Cl)c1F
active: [3] 6.85 µM
inactive: [1] | [2] | [5] | [8]

COP(=S)(OC)SCn1nnc2ccccc2c1=O
inactive: [3] | [4] | [5] | [6] | [8]

Cc1cnc(C2=NC(C)(C(C)C)C(=O)N2)c(C(=O)O)c1 (centres undefined)
not listed: [3] | [9] | [10]
inactive: all other assays above

Clc1nc(Cl)nc(Nc2ccccc2Cl)n1
inactive: [2] | [3] | [5] | [7] | [8]
